Laboratory results taken from PubChem BioAssay (NCATS).
Values without a mark were called inactive. Results filed as inconclusive are left out. Where a call stands in place of a potency, no number is given. The source made the active and inactive calls. Unless noted, calls come from the whole dose curve; as a rule, active = well fitted curve in the direction sought with a large enough effect; inconclusive = small, poorly fitted or top-dose-only effect, or another doubt; inactive = no such curve, though single readings can be large; an effect the other way counts as inactive or inconclusive.

Legend:
[1] = test system: Zika virus NS2B-NS3 protease (linked construct); experiment: Confirmatory screen NINDS AMC qHTS for Zika virus inhibitors (AID 1347152); note: nearly all actives have a fitted effect of over 70% in size; note: potency is the fitted concentration of half-maximal effect;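 for activity change, negative = inhibition: AMC fluorescence gain from cleaved Bz-Nle-KRR-AMC substrate over 15 min; top concentration of the series differs between compounds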
Procedure, shortened: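 Purified NS2B-NS3 protease with NS2B hydrophilic domain linked to NS3 protease domain by flexible linker, 1 nM final in 10 mM Tris-HCl pH 8.0, 0.01% Tween 20. Compounds preincubated 15 min, room temperature; Bz-Nle-KRR-AMC 10 microM (Km 18.3 µM); 15-min fluorescence change, 4-parameter Hill fit.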

[2] = test system: Zika virus NS2B-NS3 protease (unlinked complex); experiment: Confirmatory screen GU AMC qHTS for Zika virus inhibitors (AID 1347153); note: nearly all actives have a fitted effect of over 70% in size;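 for potency: enzyme at 25 nM with substrate at 10 µM below its Km of 18.3 µM; potency is the fitted concentration of half-maximal effect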
Procedure, shortened: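 Noncovalent NS2B hydrophilic domain/NS3 protease complex (25 nM) in 10 mM Tris-HCl pH 8.0, 0.01% Tween 20 was preincubated 15 min at room temperature with compounds. Then 10 µM AMC substrate (Km 18.3 µM) was added; fluorescence was read over 15 min and fitted to a 4-parameter Hill equation.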

[3] = test system: Zika virus NS2B-NS3 protease; experiment: Primary screen GU AMC qHTS for Zika virus inhibitors (AID 1347154); note: nearly all actives have a fitted effect of over 70% in size; note: potency is the fitted concentration of half-maximal effect
Procedure, shortened: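 Unlinked Zika NS2B hydrophilic domain/NS3 protease domain noncovalent complex (25 nM final) in 10 mM Tris-HCl pH 8.0, 0.01% Tween 20, with AMC peptide substrate. Fluorescence (ex 340, em 450 nm) change over 15 min, room temperature; percent inhibition fitted to 4-parameter Hill equation.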

[4] = Confirmatory screen NINDS Rhodamine qHTS for Zika virus inhibitors (AID 1347161); note: nearly all actives have a fitted effect of over 60% in size; note: potency is the fitted concentration of half-maximal effect;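 for activity change, negative = inhibition: purified Zika NS2B-NS3 protease with linked NS2B cofactor domain and Rhodamine110 peptide substrate; series mostly up to about 110 µM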
Procedure, shortened: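 Rhodamine110-peptide cleavage (1.5 µM substrate) by 25 nM linked NS2B-NS3 enzyme at pH 8.0 (Tris, Tween 20), after 15 min RT preincubation with compounds; 15-min fluorescence change normalized to controls and Hill-fitted.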

[5] = test system: Zika virus NS2B-NS3 protease (linked construct); experiment: 384 well plate NINDS Rhodamine confirmatory qHTS for Zika virus inhibitors (AID 1347164);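 note: fluorescence from protease cleavage of Ac-LKRR-rhodamine 110 substrate; nearly all actives have a fitted effect of over 65% in size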; note: potency is the fitted concentration of half-maximal effect; for activity change, negative = inhibition: top concentration of the series differs between compounds
Procedure, shortened: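 Linked protease at a final 5 nM, 30 nM or 60 nM was preincubated ~15 min with compounds, then given 10 microM Ac-LKRR-Rhodamine 110. Fluorescence (ex 485/em 538 nm) after 25 min in the dark at room temperature.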

[6] = Vero cells viability qHTS for Zika virus inhibitors (AID 1347167)
Procedure, shortened: (§1)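 Counter-screen for cytotoxicity of hits from NS2B-NS3 protease qHTS. Overnight-attached cells (2.5 x 10^5 cells/mL, DMEM/4% FBS) were dosed in titration, incubated 24 to 48 hours, then assayed by CellTiter Glo.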

[7] = HepG2 cells viability qHTS for Zika virus inhibitors (AID 1347168); note: potency is the fitted concentration of half-maximal effect
Procedure, shortened: as §1

[8] = Primary qHTS for small molecule stabilizers of the endoplasmic reticulum resident proteome: Secreted ER Calcium Modulated Protein (SERCaMP) assay (AID 1508630)
Procedure, shortened: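 GLuc-SERCaMP-expressing SH-SY5Y cells, pretreated 16 h with compound, are challenged with thapsigargin to empty ER calcium stores; after 4 h, coelenterazine is added directly to the medium and luminescence is imaged.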

Furin (Homo sapiens) = Furin (Homo sapiens) (UniProt P09958); experiment: Furin counterscreen qHTS for Zika virus inhibitors (AID 1347149); note: nearly all actives have a fitted effect of over 70% in size; note: potency is the fitted concentration of half-maximal effect;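 for activity change, negative = inhibition: purified recombinant full-length human furin enzyme at 5 nM; fluorescence gain from furin cutting a BOC-RVRR-AMC peptide substrate over 15 min; top concentration of the series differs between compounds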
Procedure, shortened: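 Fluorogenic cleavage of BOC-RVRR-AMC (2 microM final, Km ~15 µM) was monitored (ex 340, em 450 nm) at 37C after 15 min RT preincubation of 5 nM furin with compounds in HEPES pH 7.0 buffer with CaCl2 and Triton X-100. Percent inhibition was fitted to a 4-parameter Hill curve.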

[9] = Tertiary RLuc qRT-PCR qHTS assay for Zika virus inhibitors (AID 1347169); note: nearly all actives have a fitted effect of over 55% in size; note: potency is the fitted concentration of half-maximal effect; for activity change, negative = inhibition: top concentration of the series differs between compounds
Procedure, shortened: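 Vero cells (1,000 per well) plated overnight at 37 degrees C, treated with compound in DMSO, then infected with recombinant ZIKV-RLuc (Cambodian) at MOI 1-2 for 48-72 hrs. Live-cell Renilla luciferase substrate added; luminescence read after 1-1.5 hrs.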

[10] = test system: Zika virus NS2B-NS3 protease (linked); experiment: 384 well plate NINDS AMC confirmatory qHTS for Zika virus inhibitors (AID 1347163);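 note: linked protease at 5 30 or 60 nM final depending on run; fluorescence of AMC released from Ac-VKTGKR-AMC peptide cleaved by the protease; top concentration of the series differs between compounds; nearly all actives have a fitted effect of over 50% in size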
Procedure, shortened: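 Linked protease 5/30/60 nM final; cpds up to 1 mM final, ~15 min preinc. Substrate Ac-VKTGKR-AMC 30 microM final. RT, dark, 25 min; FI ex 355/em 460; normalized to no-enzyme/no-inhibitor ctrls.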

[11] = biological target: Cytochrome P450 1A2 (Homo sapiens) (UniProt P05177); experiment: p450-cyp1a2 (AID 410; calls by dose curve; note: potency is the fitted concentration of half-maximal effect)
Procedure, shortened: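 Inhibition was calculated relative to 57 uM furafylline (full inhibition). The reaction used human CYP1A2 at 20nM with Luciferin-ME at its Km, 100uM, driven by an NADPH-regenerating system for 60 min at room temperature.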

[12] = biological target: Glucocorticoid receptor (Homo sapiens) (UniProt P04150); experiment: GR-GFP Redistribution (AID 450;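 active = compounds whose dose series gives a full or clear partial fitted curve of increased nuclear translocation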; note: potency is the fitted concentration of half-maximal effect); details: U2OS GR-GFP nuclear translocation, laser cytometry, 2 h
[13] = biological target: Glucocorticoid receptor (Homo sapiens) (UniProt P04150); experiment: GR-EFC Redistribution (AID 451; calls by dose curve; note: potency is the fitted concentration of half-maximal effect); details: CHO-K1 GR-EFC translocation, beta-gal luminescence, 2 h
Procedure, shortened: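 CHO-K1 cells stably expressing nuclear-localized β-gal enzyme acceptor and GR fused C-terminally to the enzyme donor fragment; ligand-driven nuclear translocation restores β-gal by complementation. Compounds titrated up to 46 uM final, 2 h at 37 °C; luminescence read.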

[14] = biological target: Cytochrome P450 3A4 (Homo sapiens) (UniProt P08684); experiment: qHTS Assay for Activators of Cytochrome P450 3A4 (AID 885); note: nearly all actives have a fitted effect of over 65% in size
Procedure, shortened: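 20nM CYP3A4 + 25uM Luciferin-PPXE (=KM), 200mM KPO4; cpd 10 min RT; NADPH regen, 60 min RT; stop w/ detection buffer, 20 min; luminescence. Normalized to 57 uM ketoconazole.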

Chain of Furin (Homo sapiens) (P09958 whole entry, looked up): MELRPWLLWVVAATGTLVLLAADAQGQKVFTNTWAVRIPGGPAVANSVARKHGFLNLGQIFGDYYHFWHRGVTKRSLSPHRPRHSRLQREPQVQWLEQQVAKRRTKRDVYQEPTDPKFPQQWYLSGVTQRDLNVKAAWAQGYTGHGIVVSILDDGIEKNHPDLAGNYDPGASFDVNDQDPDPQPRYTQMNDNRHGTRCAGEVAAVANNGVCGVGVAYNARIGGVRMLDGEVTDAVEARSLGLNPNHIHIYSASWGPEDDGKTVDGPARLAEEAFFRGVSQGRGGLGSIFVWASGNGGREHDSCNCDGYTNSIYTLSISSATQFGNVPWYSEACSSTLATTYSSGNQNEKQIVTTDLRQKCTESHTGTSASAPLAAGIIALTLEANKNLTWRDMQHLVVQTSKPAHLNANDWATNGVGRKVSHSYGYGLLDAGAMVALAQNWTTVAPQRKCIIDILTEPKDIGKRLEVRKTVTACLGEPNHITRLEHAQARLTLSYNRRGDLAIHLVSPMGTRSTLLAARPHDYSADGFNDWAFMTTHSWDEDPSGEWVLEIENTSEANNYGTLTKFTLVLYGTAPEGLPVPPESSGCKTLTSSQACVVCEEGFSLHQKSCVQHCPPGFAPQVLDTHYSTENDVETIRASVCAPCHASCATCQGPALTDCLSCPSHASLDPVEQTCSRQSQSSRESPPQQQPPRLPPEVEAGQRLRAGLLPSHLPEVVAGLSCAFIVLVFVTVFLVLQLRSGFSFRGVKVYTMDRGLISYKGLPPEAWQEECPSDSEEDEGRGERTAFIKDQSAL
Chain of Glucocorticoid receptor (Homo sapiens) (P04150 whole entry, looked up, the tested form may be a part): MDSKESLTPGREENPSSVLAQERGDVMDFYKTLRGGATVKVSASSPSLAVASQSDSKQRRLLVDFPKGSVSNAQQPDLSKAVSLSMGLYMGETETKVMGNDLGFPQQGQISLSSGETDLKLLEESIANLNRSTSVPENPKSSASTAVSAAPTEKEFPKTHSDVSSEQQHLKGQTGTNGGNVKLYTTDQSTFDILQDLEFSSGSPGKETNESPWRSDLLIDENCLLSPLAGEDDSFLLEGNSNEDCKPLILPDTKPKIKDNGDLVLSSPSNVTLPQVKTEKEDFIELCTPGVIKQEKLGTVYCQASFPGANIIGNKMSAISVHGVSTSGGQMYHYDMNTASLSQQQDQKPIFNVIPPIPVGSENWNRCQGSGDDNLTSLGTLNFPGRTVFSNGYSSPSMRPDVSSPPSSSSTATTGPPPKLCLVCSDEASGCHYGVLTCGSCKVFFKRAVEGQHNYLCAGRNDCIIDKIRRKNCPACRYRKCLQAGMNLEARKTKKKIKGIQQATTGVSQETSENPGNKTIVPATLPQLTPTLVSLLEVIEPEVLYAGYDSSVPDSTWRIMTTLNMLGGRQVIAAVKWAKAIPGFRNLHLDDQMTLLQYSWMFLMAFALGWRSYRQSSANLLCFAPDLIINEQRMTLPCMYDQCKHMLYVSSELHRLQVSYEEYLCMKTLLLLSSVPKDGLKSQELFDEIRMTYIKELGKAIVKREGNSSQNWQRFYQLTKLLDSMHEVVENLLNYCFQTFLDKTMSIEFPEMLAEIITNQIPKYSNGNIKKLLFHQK
Chain of Cytochrome P450 1A2 (Homo sapiens) (P05177 whole entry, looked up): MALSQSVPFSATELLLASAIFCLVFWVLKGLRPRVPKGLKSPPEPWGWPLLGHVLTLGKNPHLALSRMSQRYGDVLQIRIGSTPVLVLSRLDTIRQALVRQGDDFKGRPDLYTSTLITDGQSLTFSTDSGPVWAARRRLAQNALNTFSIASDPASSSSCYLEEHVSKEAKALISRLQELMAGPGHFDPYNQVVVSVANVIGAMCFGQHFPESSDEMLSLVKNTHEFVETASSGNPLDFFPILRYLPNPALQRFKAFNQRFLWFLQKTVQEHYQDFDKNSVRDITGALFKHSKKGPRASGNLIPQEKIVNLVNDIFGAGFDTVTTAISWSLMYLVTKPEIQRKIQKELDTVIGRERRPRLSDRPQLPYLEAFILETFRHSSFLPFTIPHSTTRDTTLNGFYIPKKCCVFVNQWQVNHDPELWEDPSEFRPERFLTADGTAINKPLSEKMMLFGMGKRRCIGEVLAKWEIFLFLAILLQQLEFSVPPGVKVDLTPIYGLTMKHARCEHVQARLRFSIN
Chain of Cytochrome P450 3A4 (Homo sapiens) (P08684 whole entry, looked up): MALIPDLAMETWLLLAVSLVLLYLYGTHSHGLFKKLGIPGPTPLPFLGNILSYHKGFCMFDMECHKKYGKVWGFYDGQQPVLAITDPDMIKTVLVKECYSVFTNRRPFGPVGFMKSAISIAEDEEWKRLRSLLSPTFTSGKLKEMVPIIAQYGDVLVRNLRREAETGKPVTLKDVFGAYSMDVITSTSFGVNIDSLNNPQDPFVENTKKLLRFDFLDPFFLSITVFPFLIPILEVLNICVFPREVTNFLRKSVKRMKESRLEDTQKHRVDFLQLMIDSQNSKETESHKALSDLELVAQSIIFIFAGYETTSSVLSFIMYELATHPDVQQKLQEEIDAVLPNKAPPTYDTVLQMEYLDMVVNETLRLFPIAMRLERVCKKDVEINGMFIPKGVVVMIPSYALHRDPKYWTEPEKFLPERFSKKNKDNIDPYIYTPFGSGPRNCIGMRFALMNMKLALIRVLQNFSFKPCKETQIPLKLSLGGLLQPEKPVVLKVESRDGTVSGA

For `CCCCc1nn(-c2ccccc2C(F)(F)F)c(=O)n1Cc1ccc(-c2ccccc2S(=O)(=O)NC(=O)c2sccc2C)cc1`, the Potency [1] was 24.1 µM (active), the Potency [2] was 21.5 µM (active) and the Potency [3] was 21.2 µM (active). The Potency [4] was 4.41 µM (active), the Potency [5] was 28.2 µM (active) and the Potency [6] was “inactive”. For the same compound, the Potency [7] was “inactive” and the Potency [8] was “inactive”.
In the case of `O=C(OCc1cc(=O)n2nc(C3CC3)sc2n1)c1cccc(NC(=O)c2ccccc2Cl)c1`, the Potency (Furin (Homo sapiens)) is reported as “inactive” and the Potency [9] is reported as “inactive”.
For `Clc1cc(OCc2nnc3sc(Cc4ccccc4)nn23)c(Cl)cc1OCc1nnc2sc(Cc3ccccc3)nn12`, the Potency [1] was 12.6 µM (active), the Potency [4] was 3.55 µM (active) and the Potency [5] was 7.94 µM (active). For the same compound, the Potency [9] was “inactive”.
For `O=S(=O)(N[C@H]1CO[C@H]2[C@@H]1OC[C@@H]2n1nnnc1-c1ccc2c(c1)OCO2)c1ccc2ccccc2c1`, the Potency [1] was “inactive”, the Potency [2] was “inactive” and the Potency [9] was “inactive”.
In the case of `COc1cccc(C(=O)Nc2ccc(C(=O)OCc3cc(=O)n4nc(C5CC5)sc4n3)cc2)c1`, the Potency (Furin (Homo sapiens)) is reported as 41.8 µM (active), the Potency [10] is reported as “inactive” and the Potency [5] is reported as “inactive”.
In the case of `CC1OC(OC2C(O)CC(OC3C(O)CC(OC4CCC5(C)C(CCC6C5CC(O)C5(C)C(C7=CC(=O)OC7)CCC65O)C4)OC3C)OC2C)CC(O)C1O` (configuration not stated), the Potency (Furin (Homo sapiens)) is reported as “inactive”, the Potency [6] is reported as “inactive” and the Potency [7] is reported as “inactive”. For the same compound, the Potency [9] was 0.214 µM (active).
With `O=C(O)COc1ccc(-c2nccc3c2C(=O)N(Cc2ccccc2)CC(COc2ccc4cccnc4c2)O3)cc1` (configuration not stated) the Potency (Furin (Homo sapiens)) was 49.4 µM (active), the Potency [5] was 44.7 µM (active) and the Potency [9] was “inactive”.
With `Cc1ccc(OCC(=O)Nc2ccc(C(=O)OCc3cc(=O)n4nc(C5CC5)sc4n3)cc2)cc1` the Potency (Furin (Homo sapiens)) was “inactive” and the Potency [9] was “inactive”.
With `CC(C)CC(NC(=O)NC(CCC(=O)O)C(=O)O)C(=O)O` (configuration not stated) the Potency [3] was “inactive”.
Compound `CC(C)=CCC/C(C)=C/CC/C(C)=C/CC[C@]1(C)CCc2c(C)c(O)c(C)c(C)c2O1` has an activity change, negative = inhibition [3] of 0.636% [at 6.83 µM].
With `CC(C)c1cc(/C=C(\C#N)C(=O)NCCCc2ccccc2)cc(C(C)C)c1O` the Potency [3] was “inactive”.
With `N[C@@H](Cc1cc(I)c(Oc2ccc(O)cc2)c(I)c1)C(=O)O` the Potency [3] was “inactive”.
Work on `CCCCCCCCCCC/C=C\C/C=C\CCCC(=O)O` yielded an activity change, negative = inhibition [3] of 7.9% [at 6.83 µM].
In the case of `CC[C@@H]1Cn2c(c3nc(-c4cc(Cl)cc(Cl)c4Cl)nc-3n(C)c2=O)N1`, the Potency [3] is reported as “inactive”.
In the case of `Cc1c(-c2ccc(O)cc2)nn(-c2ccc(O)cc2)c1-c1ccc(OCCN2CCCCC2)cc1`, the Potency [11] is reported as 12.6 µM (active), the Potency [12] is reported as greater than 46 µM and the Potency [13] is reported as greater than 46 µM. For the same compound, the Potency [14] was “inactive”, the Potency [2] was “inactive” and the Potency [4] was “inactive”. The Potency [6] was “inactive” and the Potency [7] was 29.4 µM (active).
With `Nn1cc(Br)c(=O)[nH]c1=O` the Potency [3] was “inactive”.
In the case of `O=C(Nc1ccc([N+](=O)[O-])cc1O)Nc1ccccc1Br`, the Potency [3] is reported as “inactive”.
In the case of `CCCCCCCCCCCCCCCCOCC(COP(=O)([O-])OCC[N+](C)(C)C)OC` (configuration not stated), the activity change, negative = inhibition [3] is reported as 5.04% [at 6.83 µM].
In the case of `CC(=Nc1ccccc1N)c1c(C)cc(=O)n(O)c1O`, the Potency [3] is reported as “inactive”.
